In PubChem BioAssay (NCI):
Compounds without any hit were thinned out: in the full panel of roughly 83,000, 20% have a hit.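 Method: cells in 96-well plates; compound added at one concentration; 48 h incubation; percent growth measured; values under 10 scored active.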 A number with no mark means an inactive call. Active and inactive are the calls of the source.

Columns and labels:
Assay in all cases: NCI-60 one-dose screen, 48 h (100 = growth as untreated, 0 = no growth, -100 = all killed)
Settings in all cases: 10 µM unless noted
NCI-H23 lung = test system: NCI-H23 lung
NCI-H226 lung = test system: NCI-H226 lung
HOP-62 NSCLC = test system: HOP-62 NSCLC
NCI-H460 lung = test system: NCI-H460 lung
HOP-92 NSCLC = test system: HOP-92 NSCLC
NCI-H522 lung = test system: NCI-H522 lung
A549/ATCC NSCLC = test system: A549/ATCC NSCLC
786-0 renal = test system: 786-0 renal
COLO 205 colon = test system: COLO 205 colon
DU-145 prostate = test system: DU-145 prostate
K-562 leukemia = test system: K-562 leukemia
MALME-3M melanoma = test system: MALME-3M melanoma
MDA-MB-231 breast = test system: MDA-MB-231 breast
RXF 393 renal = test system: RXF 393 renal
SF-268 CNS = test system: SF-268 CNS
SF-295 CNS = test system: SF-295 CNS
SF-539 CNS = test system: SF-539 CNS
UACC-257 melanoma = test system: UACC-257 melanoma
M14 melanoma = test system: M14 melanoma

SMILES | growth (NCI-H23 lung) | growth (NCI-H226 lung) | growth (HOP-62 NSCLC) | growth (NCI-H460 lung) | growth (HOP-92 NSCLC) | growth (NCI-H522 lung) | growth (A549/ATCC NSCLC) | growth (786-0 renal) | growth (COLO 205 colon) | growth (DU-145 prostate) | growth (K-562 leukemia) | growth (MALME-3M melanoma) | growth (MDA-MB-231 breast) | growth (RXF 393 renal) | growth (SF-268 CNS) | growth (SF-295 CNS) | growth (SF-539 CNS) | growth (UACC-257 melanoma) | growth (M14 melanoma)
CCN(CC)C(=O)C1=C(C)NC(=O)NC1c1ccc2c(c1)OCO2 (centres undefined) | 103% | 100% | 105% | 106% | 109% | 96.6% | 106% | 106% | 114% | 113% | 101% | 108% | 108% | 102% | 102% | 103% | 96.2% | 103% | 104%
CCn1cc(Cc2cc(C(=O)Nc3cc4cc(OC)c(OC)cc4c(C)n3)ccc2Cl)cn1 | 52% | 30.8% | 39.8% | 76.3% | 47.1% | 17.6% | 38.9% | 51.7% | 46.4% | 55.3% | 34.4% | 63.4% | 36.3% | 73.2% | 49.3% | 39.7% | 8.23% (active) | 40.9% | 32.6%
CSc1nc2ccc(C)cc2cc1/C=C1/C=C(c2ccccc2)NC1=O | 75.2% | 69.4% | 72.8% | 19.2% | 36.4% | 67.6% | 47.2% | 2.66% (active) | 69.8% | 47.4% | 41.3% | 40.4% | 38.5% | 79.1% | 66.3% | 36.7% | 39.5% | 80% | 64.1%
c1ccc(Cn2cc3c(c2-c2ccccc2)CCc2cnoc2-3)cc1 | 78.8% | 83.6% | 75.1% | 53.7% | 65.8% | 56.6% | 59.6% | 80.2% | 80.5% | 88.3% | 16.2% | 45.8% | 87.2% | 80.6% | 76.6% | 60.4% | 71.9% | 92.4% | 44.1%
O=C(Cc1ccc(/C=C/C(=O)c2ncc[nH]2)cc1)Nc1cc(F)c(F)c(F)c1 | 32.2% | 95.2% | 90.6% | 28.2% | 116% | 49.1% | 70.6% | 8.88% (active) | 64.9% | 18.7% | 18.3% | 93.7% | 41.4% | 13.1% | 58.3% | 77.3% | 5.66% (active) | 99.9% | 85.2%
Cc1ccc(Cc2cnc(NC(=O)/C=C/c3ccc(C)o3)s2)cc1 | 56% | 69.9% | 53.6% | 12% | 59.5% | 19.3% | 35.7% | 42% | 23.2% | 33.9% | 18.6% | 35.2% | 67.9% | 41.6% | 52.9% | 23.6% | 23.6% | 62.5% | 12.1%
COc1cc(-c2nccc3[nH]c(-c4cccc5[nH]ccc45)nc23)cc(OC)c1OC | 26.8% | 34% | 12.2% | 7.17% (active) | -2.13% (active) | -15.7% (active) | 17.3% | 7.27% (active) | -62.9% (active) | 22.7% | 8.35% (active) | 56% | 19.7% | 50.8% | 34.2% | 21% | 3.35% (active) | 58.7% | 20.6%
COc1ccc2c(O)c(/C=C3\N=Nc4ncccc43)oc2c1C[C@@H]1CCNC[C@H]1F | -33.1% (active) | -4.38% (active) | -30.5% (active) | -51.2% (active) | 98.7% | -28.5% (active) | -24.1% (active) | -78.3% (active) | -71.9% (active) | -19.7% (active) | -26.4% (active) | -31.2% (active) | -40% (active) | -68.1% (active) | -31.1% (active) | 0.571% (active) | -48.2% (active) | 13.7% | -70.3% (active)
COc1ccc(-c2cc(-c3cn(-c4cccc(Cl)c4)nc3-c3ccc(OC)cc3)on2)cc1 | 95.3% | 89.9% | 107% | 98.6% | 104% | 74.8% | 83% | 100% | 116% | 113% | 84.7% | 127% | 80.9% | 102% | 108% | 108% | 112% | 112% | 101%
O=C(Nc1cccnc1Nc1ccc(Cl)cc1)c1cn(Cc2cccc(Oc3ccccc3)c2)nn1 | 63% | 55.9% | 61.1% | 35.2% | 53% | 44.6% | 42.4% | 52.2% | 73.6% | 59.7% | 23.1% | 58% | 53.3% | 44.1% | 45.2% | 29.2% | 33.6% | 62% | 21.8%
CCN(CCNc1ccc(C)c2sc3cc(Cl)ccc3c(=O)c12)CC(C)(C)O | 82.3% | 87.6% | 45.3% | 44.4% | 48.3% | 76.7% | 50.9% | 47.6% | 21.4% | 86.8% | 29.7% | 67.5% | 32% | -18.5% (active) | 79.8% | 88% | 65.8% | -8.78% (active) | -65.9% (active)
CSc1nc(-c2ccco2)c(C#N)c(=O)n1C | 66.1% | 101% | 89.5% | 105% | 91.6% | 100% | 100% | 104% | 97.2% | 106% | 101% | 88.8% | 107% | 112% | 106% | 97.9% | 89.7% | 96.9% | 108%
C=C(C)[C@@H]1CC[C@]2(C(=O)Nc3ccccn3)CC[C@]3(C)[C@H](CC[C@@H]4[C@@]5(C)CCCNC(C)(C)[C@@H]5CC[C@]43C)[C@@H]12 | 19.5% | 43.3% | 30.4% | -40.3% (active) | 41.8% | 12.6% | 23.1% | 33.9% | -62.2% (active) | 34.8% | -1.45% (active) | -2.67% (active) | 49.9% | 51.3% | 39.8% | 44.4% | 34.1% | 9.84% (active) | 26.6%
Oc1c(I)cc(I)cc1CN(Cc1ccccn1)Cc1ccccn1 | 25.6% | 21.7% | 18.7% | 4.01% (active) | 24.4% | 11.5% | 7.57% (active) | 18.2% | 16% | 29% | 14.2% | 17.1% | 33.4% | 46.7% | 19.7% | 23.5% | 4.05% (active) | 1.45% (active) | -16.6% (active)
Cc1cccc(NC(=O)N/C(N)=N/c2nc3ccccc3s2)c1 | 40.9% | 53.7% | 30.3% | 17.6% | 62.7% | 16% | 45.9% | 38.6% | 16.9% | 34.6% | 18.1% | 50.7% | 58.8% | 26.3% | 54.2% | 49.1% | -3.23% (active) | 55% | 16.5%
O=C1CCCCN1c1ccc(C2=NCCCN2)cc1 | 99.2% | 101% | 101% | 94.9% | 117% | 79.1% | 97% | 95% | 104% | 103% | 80.6% | 77.4% | 88.6% | 90.4% | 92% | 85.1% | 64.7% | 111% | 104%
